The list is not random: actives were taken first. Their share in the collection is about 14%.
Pf growth 48h = inhibits P. falciparum growth in the first generation, 48 h | P. falciparum luciferase growth in erythrocytes, 48 h | Potency, µM (top dose mostly 28.7 µM), most hits filed as inhibitors | 5.9% of 310,000 active
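Read-out is firefly luciferase luminescence from an integrated reporter in P. falciparum, so falling signal marks reduced parasite growth. Infected erythrocytes were at 2% hematocrit and 0.1% parasitemia (final) in Albumax-supplemented RPMI 1640.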
HCMV inh = blocks human cytomegalovirus replication. HFF cells, HCMV-luciferase reporter, 72 h; stronger effect = lower value. activity change, negative = inhibition, % at 57.5 µM. 4.5% of 410,000 active; in the data active = activity change below about -60%; inconclusive = no clear call, values can overlap the other calls; inactive = above about -39%
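Two-dose cell screen: HFF monolayers treated with compounds and infected with luciferase-expressing HCMV at 1 PFU/cell, 72 h at 37C, then lysed for luciferase measurement.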
HCV inh = blocks hepatitis C virus; Huh7.5.1 HCVcc-Cre infection, luciferase reporter, 44 h; Potency, µM (titrated, usually from 41.8 µM), usual class: inhibitors; 3.4% of 340,000 active; AID 651820
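1,000 cells/well; 4 h culture; + compound; + HCVcc-Cre (~0.5 moi); 44 h; luciferase substrate, RT 15 min; read 15 sec.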
LASV entry inh = inhibitors of Lassa virus binding or cell entry. AID 540256. 1.2% of 300,000 active. Lassa virus pseudotype entry inhibition, cell reporter. Potency, µM (doses to about 37.9 µM), hits mostly inhibitors; calls by dose curve; tested in HEK293 cells; note: nearly all actives have a fitted effect of over 50% in size
Pf growth 96h = P. falciparum growth inhibition at 96 hour, primary screen for plastid delayed-death inhibitors. P. falciparum luciferase reporter growth, 96 h. Potency, µM (series often up to 28.7 µM), actives largely listed as inhibitors. 6.9% of 320,000 active
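Two-generation exposure (96 h) targets delayed-death phenotype. Reporter parasites carrying integrated firefly luciferase, in red cells at 2% hematocrit and 0.05% parasitemia final, kept at 37 C, 5% CO2; luminescence loss indicates inhibition.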
MARV entry inh = blocks Marburg virus binding to or entry into cells | Marburg virus pseudotyped entry inhibition, cell reporter | Potency, µM (top dose mostly 37.8 µM), usual class: inhibitors | 1.8% of 300,000 active | AID 540276; calls by dose curve; tested in HEK293 cells
Large screens that a line does not name were inactive. Unless noted, calls come from the whole dose curve; as a rule, active = well fitted inhibition curve with a large enough effect; inconclusive = small, poorly fitted or top-dose-only effect, or another doubt; inactive = no such curve, though single readings can be large or run the other way.

CN(CC(=O)N1CCN(c2ccccn2)CC1)S(=O)(=O)c1cccc2nsnc12	Pf growth 96h 9.28µM
CN(C)Cc1cc(CN(C)C)c(O)c(CCc2ccccc2)n1	none (no result: Pf growth 48h)
CCOc1ccc(/C=C/C(=O)Nc2sc3c(c2C(=O)OC)C(C(=O)OC)CC3)cc1 (stereo unspecified)	LASV entry inh inconclusive (no result: Pf growth 48h, HCV inh, Pf growth 96h, MARV entry inh)
CCC1CCC2(CC1)NC(=O)N(CC(=O)Nc1cccc(S(=O)(=O)N(C)c3ccccc3)c1)C2=O (stereo unspecified)	Pf growth 48h inconclusive, HCV inh 8.91µM, Pf growth 96h inconclusive (no result: LASV entry inh, MARV entry inh)
CCCNC(=O)Cn1c(=O)n(CC2CCC(C(=O)NC)CC2)c(=O)c2sccc21 (stereo unspecified)	LASV entry inh inconclusive (no result: Pf growth 48h, HCV inh, Pf growth 96h, MARV entry inh)
FC(F)(F)C(Oc1nc(NC2CCCCC2)nc(N2CCOCC2)n1)C(F)(F)F	Pf growth 48h 12µM, HCV inh inconclusive, Pf growth 96h inconclusive, MARV entry inh inconclusive
CC(Oc1ccc(Cl)cc1Cl)c1nc(-c2ccc(NC(=O)c3ccco3)cc2)no1 (stereo unspecified)	HCMV inh -93, HCV inh inconclusive, LASV entry inh inconclusive, Pf growth 96h 0.93µM, MARV entry inh inconclusive (no result: Pf growth 48h)
COc1ccc(-n2c(-c3ccc(Cl)cc3)c[n+]3c2CCc2ccccc2-3)cc1	Pf growth 48h 1.9µM, HCMV inh -99, LASV entry inh inconclusive, Pf growth 96h inconclusive, MARV entry inh 11µM
O=c1c2ccccc2on1-c1ccccc1	none (no result: Pf growth 48h, HCV inh, LASV entry inh, Pf growth 96h, MARV entry inh)
CCN(CC)c1nc2ccccc2nc1C(=O)Nc1cc(OC)c(OC)c(OC)c1	none (no result: Pf growth 48h, HCV inh, Pf growth 96h, MARV entry inh)
CCN1C(=O)C(CC(=O)N2CCN(C(c3ccccc3)c3ccccc3)CC2)N(CC)C1=O (stereo unspecified)	Pf growth 48h 11.7µM, LASV entry inh inconclusive, Pf growth 96h inconclusive
CC1(C)N=C(N)N=C(N)N1c1cccc(C#N)c1	HCMV inh -77, HCV inh inconclusive, LASV entry inh 2.5µM, MARV entry inh inconclusive (no result: Pf growth 48h, Pf growth 96h)
COc1ccc(N(C(=O)CS(=O)CC(=O)Nc2ccc(F)cc2)C(C(=O)NC2CCCCC2)c2cccs2)cc1 (stereo unspecified)	HCMV inh inconclusive, Pf growth 96h inconclusive
C#CCOCCOCCOCCNc1nc(N2CCN(C(=O)CCCCCCCCCCNC(=O)Cn3cc(C[C@@H](C)O)nn3)CC2)nc(N2CCN(C(=O)CCCCCCCCCCNC(=O)[C@H](CCCN=C(N)N)n3cc(C[C@@H](C)CC)nn3)CC2)n1	Pf growth 48h 1.3µM, Pf growth 96h 1µM (no result: HCMV inh, LASV entry inh, MARV entry inh)
COC(=O)CN(C(=S)Nc1ccc(F)cc1)C1CC(=O)N(c2ccccc2)C1=O (stereo unspecified)	Pf growth 48h 10µM, MARV entry inh inconclusive
COc1cc2c(cc1OC)C(C)N(C(=S)NC(=O)c1ccccc1)CC2 (stereo unspecified)	Pf growth 48h inconclusive, HCMV inh -61, HCV inh inconclusive, Pf growth 96h inconclusive
CCCn1c(O)c(N=NC(=O)c2cccnc2)c2cc(Br)ccc21	Pf growth 48h 5.9µM, HCV inh inconclusive, LASV entry inh inconclusive, Pf growth 96h 5.9µM
O=C(Nc1ccc2nc3n(c(=O)c2c1)CCCC3)c1cccc([N+](=O)[O-])c1	HCV inh inconclusive, Pf growth 96h inconclusive
Cc1ccccc1C(=O)NNC(=O)C1CCN(C(=O)Nc2ccccc2)CC1	HCV inh inconclusive
O=C(CCSCc1ccccc1F)NCc1ccc(F)cc1	Pf growth 96h 2.3µM (no result: Pf growth 48h)
COc1ccc(-n2c(CCc3ccccc3)nnc2SCC(=O)c2ccc(Cl)cc2)cc1	Pf growth 48h 13.1µM, HCV inh inconclusive, Pf growth 96h inconclusive
C#CCN(C(=O)CC1C(=O)NCCN1C/C=C/c1ccccc1)C1CCCCC1 (stereo unspecified)	Pf growth 96h 4.7µM, MARV entry inh inconclusive
COc1ccccc1CNc1nc2nc(C)c(Cl)c(C)n2n1	MARV entry inh inconclusive (no result: Pf growth 48h, HCV inh, Pf growth 96h)
CCOc1cccc2sc(N(Cc3cccnc3)C(=O)c3ccco3)nc12	none (no result: Pf growth 48h, HCV inh, Pf growth 96h, MARV entry inh)
COc1ccccc1CNC(=O)c1c(-c2ccccc2)nn(-c2ccccc2)c1C	HCV inh inconclusive, Pf growth 96h 9.3µM (no result: Pf growth 48h)
Cc1ccc(Sc2ncccc2C(=O)NCC(c2ccc(F)cc2)N2CCOCC2)cc1C (stereo unspecified)	Pf growth 48h 11.7µM, Pf growth 96h inconclusive
COc1ccc(NC(=O)CSc2nnc(C)s2)cc1S(=O)(=O)N1CCOCC1	Pf growth 96h 10.4µM (no result: LASV entry inh, MARV entry inh)
COc1ccc(NC(=O)CN(C)CC(=O)Nc2cccc(F)c2)cc1Cl	Pf growth 48h inconclusive, LASV entry inh inconclusive, Pf growth 96h inconclusive, MARV entry inh inconclusive
CC12CCC(=O)N1C(C(=O)Nc1cc(C(F)(F)F)ccc1N1CCOCC1)CS2 (stereo unspecified)	Pf growth 48h inconclusive, HCV inh 8.9µM, Pf growth 96h inconclusive
COc1ccc(/C=C(/C#N)C(=O)Nc2cccc(C)c2C)cc1C(=O)O	Pf growth 96h inconclusive
CC(=O)NC(CC(=O)OCC(=O)c1c(N)n(CC(C)C)c(=O)n(C)c1=O)c1ccccc1 (stereo unspecified)	Pf growth 48h 12µM, Pf growth 96h 9.3µM
COc1ccc(-c2ncnc(C(F)(F)F)c2-c2csc(C)n2)c(O)c1	Pf growth 48h inconclusive, HCMV inh inconclusive, Pf growth 96h inconclusive (no result: LASV entry inh, MARV entry inh)
Cn1c(=O)c2c(nc(SCC(=O)N3CCc4ccccc43)n2Cc2ccccc2)n(C)c1=O	none (no result: HCMV inh, LASV entry inh, MARV entry inh)
CC1CCCC(NC(=O)COC(=O)[C@@H](NC(=O)c2ccccc2Cl)C(C)C)C1C (stereo partly specified)	none (no result: Pf growth 48h, Pf growth 96h)
COc1ccc2[nH]c3c(NCCN(C(C)C)C(C)C)ncnc3c2c1	Pf growth 48h 2.6µM, HCV inh inconclusive, Pf growth 96h 0.47µM, MARV entry inh 11µM
COc1ccccc1NS(=O)(=O)c1cccc(C(=O)NCC(c2ccc(F)cc2)N2CCOCC2)c1 (stereo unspecified)	Pf growth 48h inconclusive, Pf growth 96h inconclusive, MARV entry inh inconclusive
O=C(NCCc1c[nH]c2ccccc12)C(=O)NCC1OCCCN1S(=O)(=O)c1ccccc1 (stereo unspecified)	Pf growth 48h 9.3µM, HCMV inh inconclusive, HCV inh inconclusive, LASV entry inh inconclusive, Pf growth 96h inconclusive, MARV entry inh inconclusive
CCOC(=O)C1=CN(CCC=C(C)C)C(=O)NC1c1ccccc1 (stereo unspecified)	LASV entry inh inconclusive (no result: Pf growth 48h, HCMV inh, HCV inh, Pf growth 96h)
Cc1cc(C)nc(-n2nc(C)cc2NC(=O)CN2CCc3ccccc3C2)n1	Pf growth 48h 4.15µM, LASV entry inh inconclusive, MARV entry inh inconclusive
Cc1nnc(Nc2ccccn2)c2ccccc12	HCMV inh -60 (no result: Pf growth 96h)
Cc1ccc(NC(=O)CS(=O)CC(=O)N(c2ccc(C)cc2)C(C)C(=O)NC2CCCCC2)cc1 (stereo unspecified)	Pf growth 48h 13µM, LASV entry inh inconclusive, Pf growth 96h inconclusive, MARV entry inh inconclusive
COc1ccc(N2CC(NC(=O)c3ccc(OC(C)C)cc3)CC2=O)cc1 (stereo unspecified)	none (no result: Pf growth 48h, HCV inh, Pf growth 96h, MARV entry inh)
CC1=C(C(=O)Nc2cccc(C(F)(F)F)c2)C2(CCCCC2)OC1=O	MARV entry inh inconclusive (no result: Pf growth 48h, HCV inh, Pf growth 96h)
Cc1c(C)n(CC(O)CN2CCCCCC2)c2ccccc12 (stereo unspecified)	Pf growth 48h inconclusive
COc1ccc(NC(=S)NCCCN2CCCC2)cc1Cl	HCMV inh inconclusive
CC1(C(=O)Nc2cccc3cccnc23)CCN1C(=O)CC1CC1 (stereo unspecified)	none (no result: Pf growth 48h, HCV inh, LASV entry inh, Pf growth 96h, MARV entry inh)

Assay outcomes (PubChem BioAssay)
